Measurements published in PubChem BioAssay (EPA / NIEHS).
Activity calls are given as the source filed them. How the source made its calls: active means hit-call score of the fitted dose curve at least 0.9, where 1 is the maximum; inactive means score below 0.9.

How the values were obtained:
[1] = read-out: TIMP metallopeptidase inhibitor 2 (TIMP2), TIMP2 (gene 7077); assay: BSK_KF3CT_TIMP2: BioMAP Diversity Plus: KF3CT Assay for TIMP metallopeptidase inhibitor 2 (TIMP2) Biomarker Activity (AID 2283071); conditions: primary human keratinocytes with fibroblasts; actives raise or lower the signal
In short: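 Co-culture of human primary keratinocytes and foreskin fibroblasts, measured 24 h after chemical dosing. TIMP-2 quantified by ELISA and fitted in both directions relative to DMSO. Cytotoxicity checked in parallel cultures by SRB total-protein staining.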

[2] = read-out: Transforming growth factor beta 1 (TGFb1), TGFB1 (gene 7040); assay: BSK_KF3CT_TGFb1: BioMAP Diversity Plus: KF3CT Assay for Transforming growth factor beta 1 (TGFb1) Biomarker Activity (AID 2283072); conditions: primary human keratinocytes with fibroblasts; actives raise or lower the signal
In short: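 Human keratinocyte/foreskin fibroblast co-culture; TGF-b1 measured by ELISA 24 h after dosing, fitted bidirectionally versus DMSO. Cytotoxicity checked in parallel cultures by total protein (SRB staining, 560 nm).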

[3] = read-out: C-C motif chemokine 2 (Homo sapiens) (UniProt P13500); assay: BSK_KF3CT_MCP1: BioMAP Diversity Plus: KF3CT Assay for Monocyte Chemoattractant Protein 1 (MCP1/CCL2) Biomarker Activity (AID 2283073); conditions: primary human keratinocytes with fibroblasts; actives raise or lower the signal
In short: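 Human keratinocyte–foreskin fibroblast co-culture; MCP-1 measured by ELISA 24 h after dosing. Bidirectional fit vs DMSO; cytotoxicity tracked by SRB total protein in parallel cultures.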

[4] = read-out: Matrix Metallopeptidase 9 (MMP9), MMP9 (gene 4318); assay: BSK_KF3CT_MMP9: BioMAP Diversity Plus: KF3CT Assay for Matrix Metallopeptidase 9 (MMP9) Biomarker Activity (AID 2283074); conditions: primary human keratinocytes with fibroblasts; actives raise or lower the signal;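 on AC50: MMP9 protein level quantified by ELISA in the co-culture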
In short: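 Human keratinocyte/foreskin fibroblast co-culture; compound added; 24 h; MMP-9 by ELISA; bidirectional fit vs DMSO baseline.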

[5] = read-out: urokinase plasminogen activator (uPA), PLAU (gene 5328); assay: BSK_KF3CT_uPA: BioMAP Diversity Plus: KF3CT Assay for urokinase plasminogen activator (uPA) Biomarker Activity (AID 2283075); conditions: primary human keratinocytes with fibroblasts; actives raise or lower the signal
In short: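 ELISA readout of uPA, analyzed for signal gain or loss relative to DMSO, from a human primary keratinocyte–foreskin fibroblast co-culture measured 24 h after chemical treatment.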

CD40, CD40 (gene 958) = assay: BSK_LPS_CD40: BioMAP Diversity Plus: LPS Assay for CD40 Biomarker Activity (AID 2283076); conditions: primary human HUVEC with PBMC; actives raise or lower the signal
In short: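 HUVEC plus PBMC co-culture stimulated with LPS; CD40 quantified by ELISA 24 h after compound dosing. Fitting was bidirectional relative to DMSO. SRB staining of parallel cultures flagged overt cytotoxicity.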

[6] = read-out: E-selectin (Homo sapiens) (UniProt P16581); assay: BSK_LPS_Eselectin: BioMAP Diversity Plus: LPS Assay for Eselectin Biomarker Activity (AID 2283077); conditions: primary human HUVEC with PBMC; actives raise or lower the signal
In short: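 Human umbilical vein endothelial cells co-cultured with PBMC under LPS stimulation; cell-surface E-selectin measured by ELISA 24 h after dosing. Change in either direction versus DMSO, with SRB total-protein staining in parallel cultures for cytotoxicity.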

[7] = read-out: Interleukin-8 (IL8), CXCL8 (gene 3576); assay: BSK_LPS_IL8: BioMAP Diversity Plus: LPS Assay for Interleukin-8 (IL8) Biomarker Activity (AID 2283078); conditions: primary human HUVEC with PBMC; actives raise or lower the signal
In short: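 Human umbilical vein endothelial cells co-cultured with PBMC, LPS-stimulated, exposed to compound for 24 h. IL-8 quantified by ELISA; fitted in both directions against DMSO, with SRB total-protein staining of parallel cultures for cytotoxicity.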

[8] = BSK_LPS_SRB: Viability Assessment in the BioMAP Diversity Plus: LPS Assay (AID 2283079); conditions: primary human HUVEC with PBMC;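 further: total protein by sulforhodamine B absorbance as a cytotoxicity measure; measured one day after compound addition; fitted in both directions against DMSO so loss or gain of signal counts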
In short: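 Co-culture of human umbilical vein endothelial cells and PBMC, read 24 h after dosing. Total protein by 0.1% SRB staining after 10% TCA fixation, absorbance at 560 nm; bidirectional fit against DMSO.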

[9] = read-out: Interleukin-1 alpha (IL1a), IL1A (gene 3552); assay: BSK_LPS_IL1a: BioMAP Diversity Plus: LPS Assay for Interleukin-1 alpha (IL1a) Biomarker Activity (AID 2283080); conditions: primary human HUVEC with PBMC; actives raise or lower the signal
In short: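 Human umbilical vein endothelial cells co-cultured with PBMC and stimulated with LPS; IL-1a measured by ELISA 24 h after dosing. Bidirectional fitting against DMSO; cytotoxicity checked by SRB staining in parallel cultures.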

Measured: AC50

Chain of E-selectin (Homo sapiens) (P16581 whole entry, looked up): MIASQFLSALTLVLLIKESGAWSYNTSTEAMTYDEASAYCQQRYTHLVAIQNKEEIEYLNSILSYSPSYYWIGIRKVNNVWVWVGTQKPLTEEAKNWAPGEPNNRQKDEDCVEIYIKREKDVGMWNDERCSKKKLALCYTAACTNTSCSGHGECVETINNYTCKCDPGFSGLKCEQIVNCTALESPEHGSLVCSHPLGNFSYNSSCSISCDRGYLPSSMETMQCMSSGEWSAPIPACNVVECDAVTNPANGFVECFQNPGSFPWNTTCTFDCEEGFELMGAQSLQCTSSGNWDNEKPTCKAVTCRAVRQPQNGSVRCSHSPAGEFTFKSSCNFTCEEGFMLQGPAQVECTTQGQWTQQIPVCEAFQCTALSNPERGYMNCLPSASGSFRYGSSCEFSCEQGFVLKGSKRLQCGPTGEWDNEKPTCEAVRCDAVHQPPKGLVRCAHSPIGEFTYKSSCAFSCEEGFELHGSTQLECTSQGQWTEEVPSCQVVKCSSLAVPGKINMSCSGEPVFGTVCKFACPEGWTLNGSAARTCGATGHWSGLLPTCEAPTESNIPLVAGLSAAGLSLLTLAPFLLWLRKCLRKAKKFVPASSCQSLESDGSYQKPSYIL

CCOC(=O)/C=C(C)/C=C/C[C@@H](C)CCCC(C)C
active: [1] 27 µM | [2] 13.5 µM | [3] 7.27 µM | [4] 30.2 µM | [5] 31.2 µM | CD40, CD40 (gene 958) 20 µM | [6] 34.8 µM | [7] 32.7 µM | [8] 38.7 µM | [9] 33.3 µM

ClC(Cl)=C(Cl)C(Cl)=C(Cl)Cl
active: [1] 26.9 µM | [2] 29.2 µM | [3] 20 µM | [4] 28.9 µM | CD40, CD40 (gene 958) 31.4 µM | [8] 3.97 µM | [9] 31 µM
inactive: [5] | [6] | [7]

Cn1sc(Cl)cc1=O
active: CD40, CD40 (gene 958) 26 µM | [6] 35.4 µM | [9] 29.3 µM
inactive: all other assays above

O=C(O)C(Cl)(Cl)Cl
inactive: all assays above

O=[N+]([O-])c1ccc2c3c(cccc13)CC2
active: [1] 11.4 µM
inactive: all other assays above

COC(=O)Cc1ccccc1
not listed: [2]
inactive: all other assays above

C(=NC1CCCCC1)=NC1CCCCC1
active: [1] 20 µM | [2] 9.13 µM | [3] 29.4 µM | [4] 12.6 µM | [5] 28.8 µM | CD40, CD40 (gene 958) 27.4 µM | [6] 34.9 µM | [7] 30.9 µM | [8] 32.8 µM | [9] 29.4 µM

Oc1c(I)cc(I)cc1I
inactive: [3] | [7] | [9]
active: [1] 17 µM | [2] 7.06 µM | [4] 5.35 µM | [5] 31.2 µM | CD40, CD40 (gene 958) 14.2 µM | [6] 27.6 µM | [8] 20 µM

Nc1cccc2ccccc12
active: [4] 20 µM
not listed: [3]
inactive: all other assays above

C=C(C)C(=O)[O][Sn]([CH2]CCC)([CH2]CCC)[CH2]CCC
active: [1] 0.148 µM | [2] 0.148 µM | [4] 0.148 µM | [5] 0.148 µM | CD40, CD40 (gene 958) 0.148 µM | [6] 0.148 µM | [7] 0.38 µM | [8] 0.148 µM | [9] 0.148 µM

COP(=S)(OC)Oc1ccc(Sc2ccc(OP(=S)(OC)OC)cc2)cc1
active: [4] 10.4 µM | CD40, CD40 (gene 958) 20 µM | [7] 3.97 µM | [8] 13.7 µM | [9] 31 µM
inactive: [1] | [2] | [3] | [5] | [6]

COP(=S)(OC)Oc1ccc(S(=O)(=O)N(C)C)cc1
active: [9] 0.0677 µM
inactive: all other assays above

CCCCCCCCC(=O)NCc1ccc(O)c(OC)c1
active: [9] 0.1 µM
inactive: all other assays above

O=C(O)CCC(F)(C(F)(F)F)C(F)(F)F
not listed: [2]
inactive: all other assays above

C[C@]12CCC(=O)C[C@@H]1CC[C@@H]1[C@@H]2CC[C@]2(C)[C@@H](O)CC[C@@H]12
active: [6] 28.1 µM | [8] 19.8 µM
inactive: all other assays above

COP(=S)(OC)Oc1c(Cl)cc(C)cc1Cl
active: [4] 20 µM | [8] 27.7 µM | [9] 0.108 µM
inactive: all other assays above

O=C1C2(Cl)C3(Cl)C4(Cl)C(Cl)(Cl)C5(Cl)C3(Cl)C1(Cl)C5(Cl)C24Cl (stereo unspecified)
active: [1] 24.2 µM | [2] 6.14 µM | [3] 35.1 µM | [4] 8.52 µM | [5] 11.1 µM | CD40, CD40 (gene 958) 7.66 µM | [6] 11.1 µM | [7] 14.5 µM | [8] 6.4 µM | [9] 7.55 µM
